From PMC9838217, “Structure of SALL4 zinc finger domain reveals link between AT-rich DNA binding and Okihiro syndrome” come the findings set out here.

Holding throughout (assay): HT-SELEX; high values mean tight binding
Common to all, as to settings: protein: recombinant; vector His6-GST; dsDNA, one strand shown

The target in assay [1] is T1, SALL4 ZFC4 WT (HT-SELEX) (Mus musculus, UniProt Q8BX22 870-940).
T1 sequence: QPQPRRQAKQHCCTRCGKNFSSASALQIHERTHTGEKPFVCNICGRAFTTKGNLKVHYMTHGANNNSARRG
Put shortly: (§1)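 Binding signal is expressed as fold change in each canonical k-mer's read fraction over the initial random library. To obtain it, 1 µg of purified recombinant mouse SALL4 zinc finger cluster 4 (residues 870–940) was incubated for 10 min at room temperature with library DNA (1.5 µg first cycle, 200 ng later cycles) in 100 µl of 10 mM Tris–HCl pH 7.5, 50 mM NaCl, poly(dI-dC) and DTT. Ni2+ bead-captured complexes went through washing, PCR amplification and reselection for up to 6 cycles, in triplicate, before MiSeq sequencing and scanning for 6-mers.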

The target of assay [2] is T2, SALL4 ZFC4 R900W (HT-SELEX) (Mus musculus, UniProt Q8BX22 870-940, R900W).
T2 sequence: T1 sequence with R31W
A digest of the protocol:
as §1

Assay [3] concerns the target T3, SALL4 ZFC4 G921D (HT-SELEX) (Mus musculus, UniProt Q8BX22 870-940, G921D).
T3 sequence: T1 sequence with G52D
Put shortly: as §1

Changes are numbered by the printed parent chain.

For AAGAAT, the results for the binding signal in assay [1], in assay [2] and in assay [3] were 2.15 ± 0.0737 fold-change vs cycle 0, 2.2 ± 0.103 fold-change vs cycle 0 and 1.91 ± 0.167 fold-change vs cycle 0, respectively.

With TAACGA, the figures for the binding signal in assay [1], in assay [2] and in assay [3] were 1.27 ± 0.0588 fold-change vs cycle 0, 1.31 ± 0.0864 fold-change vs cycle 0 and 1.26 ± 0.0862 fold-change vs cycle 0, respectively.

With AAAACC, the binding signal in assay [1] was determined as 0.956 ± 0.0539 fold-change vs cycle 0; in assay [2], 1.05 ± 0.0465 fold-change vs cycle 0; in assay [3] it was 1.1 ± 0.0332 fold-change vs cycle 0.

For ATAACC, the binding signal in assay [1] came to 1.63 ± 0.137 fold-change vs cycle 0; in assay [2], 1.47 ± 0.11 fold-change vs cycle 0; in assay [3], 1.38 ± 0.107 fold-change vs cycle 0.

For TCGTCA, the binding signal in assay [1] is 0.675 ± 0.0174 fold-change vs cycle 0; in assay [2], 0.765 ± 0.0313 fold-change vs cycle 0; in assay [3], 0.852 ± 0.012 fold-change vs cycle 0.

For the sequence ACCAAC, the binding signal in assay [1] came out at 0.731 ± 0.0183 fold-change vs cycle 0; in assay [2] it was 0.8162 ± 0.00324 fold-change vs cycle 0; in assay [3] it was 0.883 ± 0.0212 fold-change vs cycle 0.

Turning to CCTCGA, the binding signal in assay [1] was 0.415 ± 0.0275 fold-change vs cycle 0; in assay [2] it was 0.51 ± 0.0259 fold-change vs cycle 0; in assay [3], 0.594 ± 0.0635 fold-change vs cycle 0.

As to ACTGTA, the binding signal amounted to 1.35 ± 0.031 fold-change vs cycle 0 in assay [1], 1.49 ± 0.0592 fold-change vs cycle 0 in assay [2] and 1.38 ± 0.111 fold-change vs cycle 0 in assay [3].

As to CTGACC, the binding signal in assay [1] is 0.426 ± 0.0325 fold-change vs cycle 0; in assay [2] it was 0.52 ± 0.0363 fold-change vs cycle 0; in assay [3], 0.621 ± 0.0521 fold-change vs cycle 0.

Regarding ATATAC, the results for the binding signal in assay [1], in assay [2] and in assay [3] were 2.19 ± 0.164 fold-change vs cycle 0, 1.98 ± 0.103 fold-change vs cycle 0 and 1.78 ± 0.131 fold-change vs cycle 0, respectively.

For AGTACT, the binding signal in assay [1] was 1.32 ± 0.0981 fold-change vs cycle 0; in assay [2] it was 1.45 ± 0.094 fold-change vs cycle 0; in assay [3], 1.4 ± 0.116 fold-change vs cycle 0.

Take AACTGG: the binding signal in assay [1] came to 0.7531 ± 0.00684 fold-change vs cycle 0; in assay [2], 0.889 ± 0.0264 fold-change vs cycle 0; in assay [3], 0.904 ± 0.0346 fold-change vs cycle 0.

GCTTGA: the binding signal in assay [1] stood at 0.627 ± 0.00807 fold-change vs cycle 0; in assay [2], 0.737 ± 0.0133 fold-change vs cycle 0; in assay [3], 0.831 ± 0.0377 fold-change vs cycle 0.

For the sequence CACACG, the results for the binding signal in assay [1], in assay [2] and in assay [3] were 0.405 ± 0.0118 fold-change vs cycle 0, 0.525 ± 0.0166 fold-change vs cycle 0 and 0.649 ± 0.0779 fold-change vs cycle 0, respectively.

CCTACC: the binding signal in assay [1] was found to be 0.45 ± 0.0245 fold-change vs cycle 0; in assay [2], 0.53 ± 0.00975 fold-change vs cycle 0; in assay [3], 0.625 ± 0.0741 fold-change vs cycle 0.

As to GACGGA, the binding signal in assay [1] turned out to be 0.372 ± 0.0168 fold-change vs cycle 0; in assay [2], 0.427 ± 0.0141 fold-change vs cycle 0; in assay [3], 0.545 ± 0.0666 fold-change vs cycle 0.

With CACCCA, the results for the binding signal in assay [1], in assay [2] and in assay [3] were 0.431 ± 0.034 fold-change vs cycle 0, 0.488 ± 0.0313 fold-change vs cycle 0 and 0.59 ± 0.0722 fold-change vs cycle 0, respectively.

GTGGAA: the binding signal is 0.745 ± 0.0414 fold-change vs cycle 0 in assay [1], 0.83 ± 0.0233 fold-change vs cycle 0 in assay [2] and 0.871 ± 0.012 fold-change vs cycle 0 in assay [3].

On to AGTAAT, for which the binding signal in assay [1] turned out to be 2.39 ± 0.144 fold-change vs cycle 0; in assay [2], 2.3 ± 0.183 fold-change vs cycle 0; in assay [3], 1.99 ± 0.219 fold-change vs cycle 0.

As for ATTGCG, the binding signal was 0.438 ± 0.0111 fold-change vs cycle 0 in assay [1], 0.47 ± 0.0102 fold-change vs cycle 0 in assay [2] and 0.614 ± 0.0595 fold-change vs cycle 0 in assay [3].

As for TCTGAA, the binding signal in assay [1] is 1.3 ± 0.0929 fold-change vs cycle 0; in assay [2], 1.43 ± 0.078 fold-change vs cycle 0; in assay [3], 1.37 ± 0.111 fold-change vs cycle 0.

For the sequence ATTAAC, the binding signal in assay [1] was 2.04 ± 0.0632 fold-change vs cycle 0; in assay [2], 2.1 ± 0.104 fold-change vs cycle 0; in assay [3], 1.83 ± 0.178 fold-change vs cycle 0.

For the sequence ATCCGG, the binding signal in assay [1] came out at 0.352 ± 0.0195 fold-change vs cycle 0; in assay [2], 0.41 ± 0.0188 fold-change vs cycle 0; in assay [3], 0.52 ± 0.0559 fold-change vs cycle 0.

As to CATAGG, the binding signal in assay [1] was determined as 0.854 ± 0.0242 fold-change vs cycle 0; in assay [2], 0.918 ± 0.0253 fold-change vs cycle 0; in assay [3] it was 0.978 ± 0.022 fold-change vs cycle 0.

With ATCACG, the binding signal in assay [1] came to 0.751 ± 0.0409 fold-change vs cycle 0; in assay [2], 0.856 ± 0.012 fold-change vs cycle 0; in assay [3], 0.923 ± 0.0125 fold-change vs cycle 0.

Turning to AACAAC, the results for the binding signal in assay [1], in assay [2] and in assay [3] were 1.18 ± 0.0643 fold-change vs cycle 0, 1.26 ± 0.0286 fold-change vs cycle 0 and 1.25 ± 0.0618 fold-change vs cycle 0, respectively.

On to GATGGA, for which the values for the binding signal in assay [1], in assay [2] and in assay [3] were 0.878 ± 0.0295 fold-change vs cycle 0, 0.978 ± 0.0402 fold-change vs cycle 0 and 0.97 ± 0.0258 fold-change vs cycle 0, respectively.

As to AGGTAT, the binding signal was 1.44 ± 0.0737 fold-change vs cycle 0 in assay [1], 1.54 ± 0.0608 fold-change vs cycle 0 in assay [2] and 1.47 ± 0.0842 fold-change vs cycle 0 in assay [3].

CACCTC: the binding signal in assay [1] is 0.511 ± 0.0163 fold-change vs cycle 0; in assay [2] it was 0.563 ± 0.0344 fold-change vs cycle 0; in assay [3] it was 0.689 ± 0.0609 fold-change vs cycle 0.

Regarding AGGGAC, the binding signal in assay [1] came out at 0.483 ± 0.0313 fold-change vs cycle 0; in assay [2], 0.559 ± 0.0327 fold-change vs cycle 0; in assay [3] it was 0.674 ± 0.0751 fold-change vs cycle 0.
